By AC50 is commonly meant the concentration giving half of the maximal activity seen.

Active and inactive are the calls of the source. How the source made its calls: active means hit-call score of the fitted dose curve at least 0.9, where 1 is the maximum; inactive means score below 0.9.

Holding throughout (conditions): mRNA level, 48 h; actives raise or lower the signal
Read-out in test [1]: Alkaline Phosphatase, Placental (ALPP) gene, ALPP (gene 250)
In words: LTEA_HepaRG_ALPP: Life Technologies and Expression Analysis (LTEA) Assay for Alkaline Phosphatase, Placental (ALPP) gene using HepaRG (AID 2283468).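 On AC50: differentiated human HepaRG liver cells in serum-free induction medium.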 Summed up: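 ALPP transcript level, measured by qRT-PCR and normalized to three housekeeping genes (ACTB, GAPDH, POLR2A), after 48 h dosing of differentiated HepaRG in serum-free induction medium. Top concentration 100 uM with half-log dilutions (8 points, 0.5% DMSO, duplicates); bidirectional fitting relative to DMSO.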

Read-out in test [2]: Bcl-2 (BAD) gene, BAD (gene 572)
Kind of test: LTEA_HepaRG_BAD: Life Technologies and Expression Analysis (LTEA) Assay for Bcl-2 (BAD) gene using HepaRG (AID 2283469). Summed up: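 Read-out: qRT-PCR of BAD mRNA, normalized to three housekeeping genes. Human HepaRG cultures got 48 h chemical exposure in 0.5% DMSO, duplicate eight-point half-log series topping at 100 uM. Gain or loss of signal fitted versus DMSO vehicle.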

Read-out in test [3]: Bcl-2 (BAX) gene, BAX (gene 581)
In words: LTEA_HepaRG_BAX: Life Technologies and Expression Analysis (LTEA) Assay for Bcl-2 (BAX) gene using HepaRG (AID 2283470). Summed up: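 Human HepaRG cells treated in duplicate for 48 h across eight concentrations (max 100 uM, 0.5% DMSO); BAX expression measured by qRT-PCR.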

Read-out in test [4]: adenosine kinase (ADK) gene, ADK (gene 132)
Kind of test: LTEA_HepaRG_ADK: Life Technologies and Expression Analysis (LTEA) Assay for adenosine kinase (ADK) gene using HepaRG (AID 2283471). The procedure, abridged: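 Read-out is ADK transcript level measured by qRT-PCR and normalised to three housekeeping genes. Cells are human HepaRG, dosed for 48 h at up to 100 uM in 0.5% DMSO. Gain or loss of signal is fitted against DMSO controls.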

Read-out in test [5]: Alpha-fetoprotein (AFP) gene, AFP (gene 174)
In words: LTEA_HepaRG_AFP: Life Technologies and Expression Analysis (LTEA) Assay for Alpha-fetoprotein (AFP) gene using HepaRG (AID 2283472). Summed up: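 Measures AFP mRNA change in HepaRG after 48 h chemical exposure (8 half-log concentrations, highest 100 uM, 0.5% DMSO). Fold change relative to DMSO, fitted in both directions.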

Read-out in test [6]: BCL2L11 (gene 10018)
In words: LTEA_HepaRG_BCL2L11: Life Technologies and Expression Analysis (LTEA) Assay for Bcl-2 (BCL2L11) gene using HepaRG (AID 2283473). Summed up: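 BCL2L11 transcript levels are measured by Fluidigm qRT-PCR, normalized to three housekeeping genes. HepaRG cultures were plated 48 h, then treated 48 h with test chemical (top 100 uM, half-log, 0.5% DMSO vehicle); curves were fitted bidirectionally against DMSO.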

Read-out in test [7]: Apolipoprotein A-V (APOA5) gene, APOA5 (gene 116519)
In words: LTEA_HepaRG_APOA5: Life Technologies and Expression Analysis (LTEA) Assay for Apolipoprotein A-V (APOA5) gene using HepaRG (AID 2283474). The procedure, abridged:
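APOA5 transcript levels were quantified by qRT-PCR, normalized to three housekeeping genes, after 48 h chemical treatment of HepaRG cells (8 points, 100 uM maximum, half-log steps, 0.5% DMSO). Curves fitted in both directions against vehicle.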

Read-out in test [8]: Apoptosis regulator Bcl-2 (Homo sapiens) (UniProt P10415)
Kind of test: LTEA_HepaRG_BCL2: Life Technologies and Expression Analysis (LTEA) Assay for Bcl-2 gene using HepaRG (AID 2283475).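 Further: BCL2 transcript by TaqMan qRT-PCR normalised to ACTB GAPDH and POLR2A.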 Summed up: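 Each chemical was tested in duplicate on HepaRG cultures held in serum-free induction medium for 48 h, highest concentration 100 uM with half-log dilutions. Transcript levels came from multiplexed qRT-PCR, normalised to housekeeping genes; activity was scored in either direction relative to DMSO.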

Read-out in test [9]: Bcl-2 (BID) gene, BID (gene 637)
In words: LTEA_HepaRG_BID: Life Technologies and Expression Analysis (LTEA) Assay for Bcl-2 (BID) gene using HepaRG (AID 2283476). The procedure, abridged: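 Assay used HepaRG hepatic cells treated 48 h in serum-free medium with half-log dilutions from 100 uM. Endpoint: BID mRNA, qRT-PCR, normalized to ACTB/GAPDH/POLR2A.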

Read-out in test [10]: Caspase-3 (Homo sapiens) (UniProt P42574)
Kind of test: LTEA_HepaRG_CASP3: Life Technologies and Expression Analysis (LTEA) Assay for cysteine-aspartic acid protease (CASP3) using HepaRG (AID 2283477). Summed up:
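Expression of CASP3 was quantified by TaqMan qRT-PCR against three housekeeping genes (ACTB, GAPDH, POLR2A), bidirectionally versus 0.5% DMSO. HepaRG cultures received compounds in duplicate, top 100 uM with half-log steps, for 48 h in serum-free induction medium.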

Sequence of Apoptosis regulator Bcl-2 (Homo sapiens) (P10415 whole entry, looked up): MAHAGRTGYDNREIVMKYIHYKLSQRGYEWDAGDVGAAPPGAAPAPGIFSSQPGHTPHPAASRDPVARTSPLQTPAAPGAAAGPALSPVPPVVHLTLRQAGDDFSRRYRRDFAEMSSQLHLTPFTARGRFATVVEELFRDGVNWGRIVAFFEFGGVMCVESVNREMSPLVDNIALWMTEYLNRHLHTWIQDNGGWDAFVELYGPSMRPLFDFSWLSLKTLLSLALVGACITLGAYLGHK
Sequence of Caspase-3 (Homo sapiens) (P42574 whole entry, looked up): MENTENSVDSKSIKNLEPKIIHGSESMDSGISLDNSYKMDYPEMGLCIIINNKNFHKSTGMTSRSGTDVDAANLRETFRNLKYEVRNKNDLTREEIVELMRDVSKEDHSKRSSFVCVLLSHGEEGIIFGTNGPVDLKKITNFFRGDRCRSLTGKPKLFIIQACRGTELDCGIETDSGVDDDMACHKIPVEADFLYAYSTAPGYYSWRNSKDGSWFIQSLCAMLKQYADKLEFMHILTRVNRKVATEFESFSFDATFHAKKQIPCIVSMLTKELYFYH

Consider `Cc1cc(Cc2ccc(N)c(C)c2)ccc1N`, for which the compound was classed as inactive in test [1], in [2], in test [3], in [4], in test [5] and in test [6]. In addition, the compound was classed as inactive in test [7], in test [8], in [9] and in test [10].

With `COC(=O)CCC(=O)OC`, the outcome in [1], in test [2], in test [3], in test [4], in test [5] and in [6] was inactive. Moreover, the compound was called inactive in test [7], in test [8], in test [9] and in test [10].

For the compound `CN(C)C(=O)NC1(c2ccccc2)CCN(CCC[C@]2(c3ccc(Cl)c(Cl)c3)CCCN(C(=O)c3ccccc3)C2)CC1`, the AC50 in test [1] is 24 µM (active); in [3], 19.6 µM (active); in test [4], 12.5 µM (active); in test [7], 21.3 µM (active). Further, the outcome in test [2], in [5], in [6], in test [8], in test [9] and in test [10] was inactive.

For the compound `Cc1occc(=O)c1O`, the result in test [1], in [2], in test [3], in [4], in [5] and in test [6] was inactive. The compound was classed as inactive in [7], in test [8], in [9] and in test [10].

As to `CC(C)OC(=O)C(C)(C)Oc1ccc(C(=O)c2ccc(Cl)cc2)cc1`, the result in test [1], in [2], in [3], in test [4], in test [5] and in [6] was inactive. Besides, the outcome in [8] and in [10] was inactive. Further, the results for the half-maximal activity concentration (AC50) in test [7] and in [9] were 0.0432 µM (active) and 0.0422 µM (active), respectively.

Regarding `OCC(CO)n1cnc(-c2ccc(F)cc2)c1-c1ccnc(Oc2ccccc2)n1`, the result in [1], in test [2], in test [3], in [4], in test [6] and in test [7] was inactive. Further, the call in test [8], in test [9] and in [10] was inactive. Also, the AC50 in [5] is 28.4 µM (active).

For the compound `CCCCCCCCCCCCCCCCO`, the compound was classed as inactive in [1], in test [2], in test [3], in test [4], in test [5] and in test [6]. Also, the call in test [7], in test [8], in test [9] and in test [10] was inactive.

Regarding `CCCCCCC(C=O)=Cc1ccccc1`, the outcome in [1], in test [2], in test [3], in test [4], in test [5] and in test [6] was inactive. Further, the compound was classed as inactive in test [7], in [8], in test [9] and in [10].

Turning to `C=CCCCCCCCCCCCC`, the compound was called inactive in [1], in test [2], in test [3], in [4], in [5] and in test [6]. Moreover, the result in test [7], in test [8], in [9] and in test [10] was inactive.

As for `CCc1nc(N)nc(N)c1-c1ccc(Cl)cc1`, the AC50 in test [1] is 44.2 µM (active); in [5], 32.8 µM (active); in [8] it was 50 µM (active). Besides, the compound was called inactive in [2], in test [3], in [4], in test [6], in [7] and in test [9]. The call in [10] was inactive.

`C#CC(O)C(CC)CCCC` (stereo not given): the call in [1], in test [2], in test [3], in test [4], in test [5] and in test [6] was inactive. The compound was called inactive in test [7], in test [8], in test [9] and in test [10].

`Cc1ccc(C(C)(C)C)c(O)c1`: the outcome in test [1], in test [2], in test [3], in [4], in test [5] and in test [6] was inactive. Further, the compound was called inactive in test [7], in [8], in test [9] and in test [10].

Consider `CCCC[C@H]1CN(CC2CCOCC2)C(=O)OC12CCN(C1(C)CCN(C(=O)c3c(C)ncnc3C)CC1)CC2`, for which the call in test [1], in test [2], in test [3], in [4], in test [5] and in test [6] was inactive. In addition, the outcome in test [7], in test [8], in [9] and in test [10] was inactive.

Regarding `CC(=O)[C@@]1(O)CC[C@H]2[C@@H]3CCC4=CC(=O)CC[C@]4(C)[C@H]3CC[C@@]21C`, the compound was classed as inactive in test [1], in test [2], in test [3], in test [4], in test [6] and in test [7]. Moreover, the compound was called inactive in test [8], in [9] and in test [10]. Moreover, the half-maximal activity concentration (AC50) in test [5] was 50 µM (active).

Turning to `O=C(O)CC(O)(CC(=O)O)C(=O)O`, the call in [1], in [2], in test [3], in test [4], in test [5] and in test [6] was inactive. In addition, the result in [7], in test [8], in test [9] and in test [10] was inactive.

On to `COc1ccc(OC(F)(F)F)cc1CN[C@H]1CCCN[C@H]1c1ccccc1`, for which the compound was classed as inactive in test [1], in [2], in [3], in [7], in [8] and in [9]. Besides, the half-maximal activity concentration (AC50) in [4] is 79.3 µM (active); in test [5], 9.61 µM (active); in [6], 84.5 µM (active); in test [10] it was 81.8 µM (active).

Turning to `Cc1c(C)c2c(c(C)c1O)CCC(C)(COc1ccc(CC3SC(=O)NC3=O)cc1)O2` (stereo not given), the concentration at half-maximal activity (AC50) was 15.8 µM (active) in test [1], 29.6 µM (active) in test [3], 25 µM (active) in test [5] and 90.1 µM (active) in test [6]. Besides, the compound was classed as inactive in test [2], in test [4], in test [7], in test [8], in [9] and in test [10].

`CC(=O)OCC(COC(C)=O)OC(C)=O`: the outcome in test [1], in test [2], in test [3], in test [4], in test [5] and in [6] was inactive. The result in [7], in test [8], in test [9] and in [10] was inactive.

With `CC(=O)OC1CC(C)OC(C)O1` (stereo not given), the result in test [1], in [2], in test [3], in [4], in test [5] and in test [6] was inactive. For the same compound, the outcome in [7], in test [8], in [9] and in test [10] was inactive.

On to `CCCCOC(=O)CCCCC(=O)OCCCC`, for which the outcome in test [1], in [2], in [3], in test [4], in test [5] and in [6] was inactive. Moreover, the result in test [7], in test [8], in test [9] and in test [10] was inactive.

Take `CC(=O)S[C@H](C(=O)N[C@H]1Cc2ccccc2[C@H]2CCC[C@@H](C(=O)O)N2C1=O)C(C)C`: the outcome in test [1], in test [2], in [3], in [4], in test [5] and in test [6] was inactive. For the same compound, the compound was called inactive in test [7], in test [8], in [9] and in test [10].

As to `O=C(O)CN(CC(=O)O)CC(=O)O`, the compound was called inactive in [1], in [2], in [3], in test [4], in test [5] and in test [6]. Besides, the compound was called inactive in [7], in test [8], in [9] and in [10].

The values above are taken from PubChem BioAssay (EPA / NIEHS).
